Compounds without any hit were thinned out: in the full panel of roughly 79,000, 15% have a hit. No stated cut-off is given here; in the data, active means growth inhibition above about 70%; inactive means the rest.
Legend:
[1] = NCI Yeast Anticancer Drug Screen. Data for the rad50 strain (AID 155);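 further: 0% = growth of vehicle-only cultures of the same strain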; details: S. cerevisiae rad50 strain growth inhibition; at 50.0 µM; stronger effect = higher value
How it was run: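 Inhibition values express reduced yeast growth in compound-treated cultures relative to vehicle-treated controls.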

[2] = NCI Yeast Anticancer Drug Screen. Data for the mec2-1 strain (AID 157); details: S. cerevisiae mec2-1 strain, at 50.0 µM, stronger effect = higher value
How it was run: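 Using mec2-1 yeast: add compound, measure growth, express inhibition versus vehicle-treated cultures.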

[3] = NCI Yeast Anticancer Drug Screen. Data for the sgs1 mgt1 strain (AID 161);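 further: 0% = growth of cultures given vehicle only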; details: S. cerevisiae sgs1 mgt1 strain, at 50.0 µM, stronger effect = higher value
How it was run: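 This yeast growth screen uses a strain with defined DNA-repair lesions; compound-treated growth is compared with vehicle-treated growth.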

[4] = NCI Yeast Anticancer Drug Screen. Data for the cln2 rad14 strain (AID 165);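 further: 0% = growth equal to vehicle treated cultures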; details: S. cerevisiae cln2 rad14 strain, at 50.0 µM, stronger effect = higher value
How it was run: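 Yeast strain cln2 rad14, bearing defects in cell cycle control and DNA repair, serves as the test system; values reflect growth inhibition compared with vehicle.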

[5] = NCI Yeast Anticancer Drug Screen. Data for the bub3 strain (AID 167); details: S. cerevisiae bub3 mutant strain, at 50.0 µM, stronger effect = higher value
How it was run: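 Steps: expose the mutant yeast strain to compound; grow alongside vehicle-treated cultures; measure growth; express inhibition against the vehicle cultures.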

[6] = NCI Yeast Anticancer Drug Screen. Data for the mlh1 rad18 strain (AID 175); details: S. cerevisiae mlh1 rad18 strain growth inhibition; at 50.0 µM; stronger effect = higher value
How it was run: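 Steps: expose repair-defective yeast to compound; measure growth; express inhibition against vehicle-treated controls.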

Measured: growth inhibition

CO/N=C(\C(=O)OC(=NC1CCCCC1)NC1CCCCC1)c1csc(NC(c2ccccc2)(c2ccccc2)c2ccccc2)n1
inactive: [1] -5.15% | [2] -7.85% | [3] -5.4% | [4] -7.8% | [5] -0.3% | [6] -6.5%

C=CCC(O)c1ccc2c(c1)OCO2 (stereo not given)
inactive: [1] -1% | [2] 13.3% | [3] -9.8% | [4] -40% | [5] -4.25% | [6] 10.1%

CCOC(=O)c1c(-c2ccc(OC)cc2)c(C#N)c(=S)n(C2OC(COC(C)=O)C(OC(C)=O)C(OC(C)=O)C2OC(C)=O)c1-c1ccccc1 (stereo not given)
inactive: [1] -4.6% | [2] 0.05% | [3] -3.2% | [4] 21.6% | [5] 11.9% | [6] 13.4%

CS(=O)(=O)OC1CCC2CCCC1(C(=O)O)C2 (stereo not given)
inactive: [1] 2.4% | [2] -6.6% | [3] -0.75% | [4] -30% | [5] -5.2% | [6] 9.25%

Nc1ncnc2nc(-c3ccc(C(=O)c4cccc([N+](=O)[O-])c4)cc3)[nH]c12
inactive: [1] 1.85% | [2] 6.35% | [3] -7.5% | [4] -5.4% | [5] 14.6% | [6] -13.2%

O=C(O)C(CO)c1ccccc1 (stereo not given)
inactive: [1] 0.15% | [2] -1.3% | [3] -4.55% | [4] -4.65% | [5] 10.6% | [6] -2.75%

CC1(C)NC(=S)N(O)C1(C)C
inactive: [1] 0.1% | [2] -5.65% | [3] -19.8% | [4] -11.9% | [5] 10.8% | [6] -4.8%

CCOP(=O)(OCC)C(Cc1cn(S(=O)(=O)c2ccc(C)cc2)cn1)C(=O)O (stereo not given)
inactive: [1] -14.2% | [2] 12.5% | [3] 5.9% | [4] 16.2% | [5] 21.4% | [6] -17.4%

COc1cc(/C=N/NC(=O)N/N=C/c2cc(OC)c(OC)c(OC)c2)cc(OC)c1OC
inactive: [1] -37.9% | [2] -4.8% | [3] -11.1% | [4] 10.9% | [5] 0.95% | [6] 6.4%

CCOc1ccc(NC(=O)/C=C/c2ccco2)cc1
inactive: [1] -12% | [2] -8.75% | [3] 13.9% | [4] 22% | [5] 5.3% | [6] 3%

CSCCC(NC(=O)c1ccccc1)C(=O)O (stereo not given)
inactive: [1] -2.95% | [2] -15% | [3] 1.35% | [4] 3.85% | [5] 3.3% | [6] -10.6%

CC(C)(C)C([O-])=C1C(=O)c2ccccc2C1=O.CC(C)(C)C([O-])=C1C(=O)c2ccccc2C1=O.CC[O-].CC[O-].[Ti+4]
inactive: [1] 20.1% | [2] 47.1% | [3] 57.4% | [4] 47.3% | [5] 59.2% | [6] 46.2%

N#CCCOCC(COCCC#N)(COCCC#N)COCCC#N
inactive: [1] -11.9% | [2] -24.4% | [3] -7.55% | [4] 10% | [5] -12.9% | [6] -2.25%

CN(C)CCNc1ccc2nnn3c4ccccc4c(=O)c1c23
inactive: [1] 32.5% | [2] 7.45% | [3] 11.2% | [4] 29.7% | [5] 3% | [6] 25.5%

Cc1ccc(S(=O)(=O)Oc2c(Br)cc(-c3ccccc3)cc2Br)cc1
inactive: [1] 27.9% | [2] 3.4% | [3] 13.5% | [4] 6.65% | [5] -12.4% | [6] 18.6%

C=C(CC(=O)NN)C(=O)NN
inactive: [1] -4.75% | [2] 12.3% | [3] -24.2% | [4] -3.1% | [5] -22.5% | [6] 1.25%

CC(=O)OCC(C)(C)COC(C)=O
inactive: [1] 2.6% | [2] 1.65% | [3] -11.6% | [4] -7.9% | [5] -5.25% | [6] -11.2%

CCN(CC)CCN1C(=O)C(=O)N(c2cccc3ccccc23)C1=O
inactive: [1] -26.9% | [2] -15.7% | [3] -14.9% | [4] -14.2% | [5] -31.9% | [6] -10.2%

CN(C)CCC(=O)c1cccc(O)c1
inactive: [1] -27.9% | [2] -19% | [3] -6.4% | [4] -37.6% | [5] -9.45% | [6] -10.2%

Cn1c(=O)c2c(nc(CCCCCCCCc3nc4c(c(=O)n(C)c(=O)n4C)n3C)n2C)n(C)c1=O
inactive: [1] -7.5% | [2] 19.9% | [3] -24.8% | [4] -45% | [5] -14.8% | [6] -14.7%

Reference: PubChem BioAssay (NCI)
